According to PubChem BioAssay AID463198 (Broad Institute, 2010):
This is one part of the list. Values without a mark were called inactive. Calls of active or inactive are those of the source.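 Rule for the calls: active = fitted AC50 no greater than ten times the top concentration tested (cut at about 17 µM in these data); inconclusive = flat fit with 30 to 70% signal change, or an unreliable fit; inactive = AC50 beyond ten times the top concentration tested.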

Test: DNA intercalators displacing acridine orange, dose response, counter-screen for LANA–histone interaction inhibitor project, biochemical, fluorescence polarization, cell-free (AID 463198)
Conditions: acridine orange-DNA binding

**Q.** For O=S(=O)(Nc1cc(Cl)ccc1N1CCOCC1)c1ccccc1Cl, which AC50 is on record?
**A.** > 35 µM

**Q.** For Cc1nn(C)cc1N1C(=O)c2cccc3c(N)ccc(c23)C1=O, which AC50 is on record?
**A.** 4.91 µM (active)

**Q.** With COc1ccc(C2C=C(c3ccc(Br)cc3)Nc3nc(NS(C)(=O)=O)nn32)cc1 (centres undefined) as the compound, how does the AC50 read?
**A.** > 35 µM

**Q.** For CN1C(=O)c2cccc3c(N)ccc(c23)C1=O, which AC50 is on record?
**A.** 7.65 µM (active)
